Screening data as filed in PubChem BioAssay.
A selection: hits, their analogues and other compounds. The true share with any hit is near 1.9%.
PrPC surface inh = reduces human prion protein on the cell surface. inhibition, % at 13.8 µM. P04156. cell surface PrPC, TR-FRET read-out. 0.43% of 370,000 active; in the data active means inhibition above about 24%
PrP UTR inh = suppresses PrP 5' UTR mRNA reporter expression. cell-based PrP 5' UTR mRNA reporter, plate reader. inhibition, % (concentration not given with the values). 0.35% of 340,000 active. AID 488862; in the data active means inhibition above about 52%
PfHsp40 rescue = rescue of PfHsp40-mediated yeast toxicity; S. cerevisiae expressing PfHsp40, growth rescue, ATP luminescence; growth rescue, % at 12.5 µM; 0.68% of 340,000 active; AID 504582; in the data active means growth rescue above about 28%, passing the limit was not always enough; inconclusive means no clear call, values can overlap the other calls;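 further: yeast W303a lacking pdr1 and pdr3 grown in galactose medium; growth measured after three days at 30 °C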
RecA intein inh = inhibitors of M. tuberculosis RecA intein splicing. P9WHJ3. cell-free RecA intein splicing, fluorescence. inhibition, % (concentration not given with the values). 0.75% of 290,000 active. AID 2221; in the data active means inhibition above about 30%; inconclusive means no clear call, values can overlap the other calls
Target sequence (P9WHJ3 whole entry, looked up): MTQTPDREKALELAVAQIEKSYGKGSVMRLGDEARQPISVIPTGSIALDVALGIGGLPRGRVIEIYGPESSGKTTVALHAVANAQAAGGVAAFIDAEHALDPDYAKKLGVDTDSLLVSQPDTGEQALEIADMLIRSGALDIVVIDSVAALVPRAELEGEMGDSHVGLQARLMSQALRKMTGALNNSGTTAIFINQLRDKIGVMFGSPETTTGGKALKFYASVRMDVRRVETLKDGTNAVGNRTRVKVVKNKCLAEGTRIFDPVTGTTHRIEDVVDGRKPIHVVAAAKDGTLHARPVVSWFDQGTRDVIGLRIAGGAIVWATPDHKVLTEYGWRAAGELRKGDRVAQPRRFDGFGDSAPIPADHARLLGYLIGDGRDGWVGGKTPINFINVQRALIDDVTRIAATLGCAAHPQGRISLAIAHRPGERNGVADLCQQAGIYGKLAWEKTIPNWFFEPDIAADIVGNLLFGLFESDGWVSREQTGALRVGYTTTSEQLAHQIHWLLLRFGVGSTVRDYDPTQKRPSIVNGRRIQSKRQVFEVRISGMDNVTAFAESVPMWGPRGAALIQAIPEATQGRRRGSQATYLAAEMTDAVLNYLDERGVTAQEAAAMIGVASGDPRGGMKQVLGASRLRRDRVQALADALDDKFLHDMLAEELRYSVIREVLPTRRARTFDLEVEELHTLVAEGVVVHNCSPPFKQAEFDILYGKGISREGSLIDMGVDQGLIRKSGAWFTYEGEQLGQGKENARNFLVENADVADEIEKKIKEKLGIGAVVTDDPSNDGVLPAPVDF
BJeLR lethal = kills HRASV12-expressing BJeLR cells; inhibition, % (no concentration beside the values); AID 1554; 0.17% of 300,000 active; BJeLR (HRASV12) viability, CellTiter-Glo ATP luminescence, 48 h; in the data active means inhibition above about 50%; inconclusive means no clear call, values can overlap the other calls
PriA SSB inh = inhibitors of Klebsiella pneumoniae PriA binding to SSB C-terminal tail | AlphaScreen SSBct-PriA binding, biotinylated peptide | inhibition, % at 33 µM | 0.6% of 430,000 active | AID 1272365; in the data active means inhibition mostly above about 37%, no sharp cut-off; inactive means mostly below about 20%
Hits are given with their value; 0 = inactive; ? = inconclusive; - = no result given; + = active, no number; ! = not active in a repeat.

SMILES | PrPC surface inh | PrP UTR inh | PfHsp40 rescue | RecA intein inh | BJeLR lethal | PriA SSB inh
CCOC1=C/C(=C/c2c(N)n3oc(C)cc3nc2=O)C=CC1=O | - | - | - | 37.7 | - | -
COc1ccc(Cc2nnc(C3CCN(S(C)(=O)=O)CC3)s2)cc1 | - | - | - | - | - | 0
O=C(NCCc1c[nH]c2ccccc12)C1(c2cccs2)CCCC1 | - | - | - | - | - | 0
COCC(C)(O)CNS(=O)(=O)CC12CCC(CC1=O)C2(C)C (stereo not drawn) | - | - | - | - | - | 0
Cc1cccc(NS(=O)(=O)c2ccc(-c3cnc(C4CC4)o3)cc2)c1C | 0 | 79 | 367 | 0 | 53 | 0
Cc1ccc(C)c(Nc2c([N+](=O)[O-])ccc3nonc23)c1 | 0 | 0 | 0 | 0 | 0 | 50.3
COc1ccc(C(NC(C)=O)c2cc(Cl)c3cccnc3c2O)cc1 (stereo not drawn) | 28 | 0 | 0 | 0 | 0 | 0
Cc1ccc(S(=O)(=O)Nc2ccc(O)c3ncccc23)cc1 | 0 | 0 | 188 | 0 | 0 | 46!
CN(C)CCN(C(=O)c1ccc2ccccc2c1)c1nc2c(F)cc(F)cc2s1 | 0 | 0 | 0 | 0 | 0 | 37.0!
Oc1ccc(CNc2cc(Cl)cc(Cl)c2)c2cccnc12 | - | - | - | - | - | 66.8
C[C@@H]1CC[C@H]2[C@@H](C)C(=O)O[C@@H]3O[C@@]4(C)CC[C@@H]1[C@]32OO4 | 0 | 0 | 104 | 0 | 0 | 0
Oc1c(Cl)cc(CN2CCOCC2)c2cccnc12 | 0 | 0 | ? | - | - | 115
Cc1cnc(NC(=O)CCNC(=O)c2ccccc2Cl)s1 | 0 | 0 | 0 | 0 | 0 | 0
O=C(c1ccc2nsnc2c1)N1CCC(Oc2nc3ccccc3o2)CC1 | - | - | - | - | - | 0
O=C(C1CCCN(c2ccc(-n3ccnc3)nn2)C1)N1CCN(c2ccc(C(F)(F)F)cn2)CC1 (stereo not drawn) | - | - | - | - | - | 0
Oc1cccc2c(-c3nn[nH]n3)ccnc12 | 0 | 0 | 0 | - | - | 54
Cc1nc(S(=O)(=O)N2CCSC(c3cc(F)ccc3F)CC2)cn1C (stereo not drawn) | - | - | - | - | - | 0
Cn1c(=O)oc2cc(S(=O)(=O)N3CCC(C(=O)N4CCN(c5ccccc5)CC4)CC3)ccc21 | 0 | 0 | 0 | - | - | 0
O=C(C1CC1(c1ccccc1)c1ccccc1)N1CCOCC1 (stereo not drawn) | 0 | 0 | 0 | 0 | 0 | 55
O=C(N/N=C/c1c(O)ccc2ccccc12)c1ccc[n+](CCO)c1 | 0 | 0 | ? | 0 | 0 | -
CC(=O)C(=NNc1ccccc1[N+](=O)[O-])N1CCCc2ccccc21 | - | - | - | - | - | 56.5
O=C(c1ccc(Cl)cc1)N1C2CCC1CC(S(=O)(=O)c1ccccc1)C2 (stereo not drawn) | - | - | - | - | - | 0
Cn1cccc1C(CNC(=O)C(=O)Nc1ccc2c(c1)OCO2)N1CCc2ccccc2C1 (stereo not drawn) | - | - | - | - | - | 0
O=C(NCCC(O)c1cccc2ccccc12)Nc1ccc2c(c1)OCO2 (stereo not drawn) | - | - | - | - | - | 0
CC(O)C1C=C/C=C\C(=O)OC2CC3OC4C5OC5(C)CCC4(COC(=O)C4OC4(C)C(O)CO1)C2(C)C31CO1 (stereo not drawn) | - | - | - | - | - | 0
SMILES | PrPC surface inh | PrP UTR inh | PfHsp40 rescue | RecA intein inh | BJeLR lethal | PriA SSB inh
COc1ccc(-n2nc3c(c2NC(=O)C(C)Cl)CSC3)cc1 (stereo not drawn) | 0 | 0 | 0 | 0 | 0 | 0
CC(=NNc1nc(C)cc(=O)[nH]1)C1CC1 | - | - | - | - | - | 0
CN1C(=N)NC(=O)/C1=C/c1ccc(OC(F)(F)F)cc1 | - | - | - | - | - | 0
O=C(N/N=C/c1cccc2cccnc12)c1ccccc1Br | - | - | - | - | - | +
O=C(Nc1ccc(NC(=O)c2scc(-c3ccccc3)c2-n2cccc2)cc1)c1ccco1 | - | - | - | - | - | 0
Nc1c(C(=O)NCCCc2ccccc2)c2nc3ccccc3nc2n1Cc1cccs1 | 0 | 0 | 0 | 32.3 | 0 | 0
O=C(CCc1csc(NC(=O)c2ccco2)n1)NCc1cccs1 | - | - | - | - | - | 0
CC(C)(C)c1ccc(C(=O)OC(c2ccccc2)c2nccc3ccccc23)cc1 (stereo not drawn) | - | - | - | - | - | 0
O/N=C/c1ccccc1OCc1ccc(Cl)cc1 | 0 | 0 | 237.0 | 0 | 0 | -
CCC(=O)N1CCc2cc(S(=O)(=O)N(C)c3ccc(OC)cc3OC)ccc21 | 0 | 0 | 0 | 0 | 0 | 0
Cc1cc(C)n(-c2nc(CCNC(=O)[C@@H]3CC=CCC3)cs2)n1 | - | - | - | - | - | 0
CC(C)Nc1nc(NC(C)C)nc(N(C)N)n1 | 0 | 0 | 0 | 0 | 0 | 65.3
CCNC(=S)NCc1ccc2[nH]c(C)cc2c1 | 0 | 0 | 0 | 0 | 0 | 63
CCCN1CCCc2cc(CCNS(=O)(=O)c3ccc(CC)cc3)ccc21 | - | - | - | - | - | 51.0
CC(=O)Nc1ccc(-c2sc(Nc3cccc4ccccc34)n[n+]2-c2ccccc2)cc1 | 0 | 0 | 0 | 0 | 0 | 62.9
Cc1nc2ccc(CN(C)c3ccc(C(=O)N[C@@H](CCC(=O)O)C(=O)O)s3)cc2c(=O)[nH]1 | - | - | - | 0 | 71.9 | -
CCOc1cc(S(=O)(=O)NC2CC(C)(C)NC(C)(C)C2)ccc1Cl | 0 | 0 | 123 | 0 | 0 | 0
O=C(O)CCC(=O)N1N=C(c2ccc(Br)cc2)CC1c1nc2ccccc2[nH]1 (stereo not drawn) | - | - | - | - | - | 0
CCOC(=O)c1c(C)n(Cc2ccccc2)c2ccc(OCC(O)Cn3nc(C)nc3C)cc12 (stereo not drawn) | 0 | 0 | 0 | 0 | 0 | 104.2
CC(=O)N1CC[n+]2c(-c3ccc(Cl)cc3)csc21 | 0 | 0 | 66 | 0 | 0 | 0
O=C(Nc1nc(-c2ccc3c(c2)OCCO3)cs1)C1CCCN1S(=O)(=O)c1cccs1 (stereo not drawn) | - | - | - | - | - | 0
O=C(NOC(=O)c1ccccc1)c1ccccc1 | 0 | 0 | 238.5 | 0 | 0 | 0
O=C1c2ccccc2S(=O)(=O)c2cc(C(=O)N3CCC(C(=O)N4CCCCC4)CC3)ccc21 | 0 | - | - | 0 | 0 | 0
C=C(C)C1CC=C(C)C(=NNc2ccccc2[N+](=O)[O-])C1 (stereo not drawn) | - | - | - | - | - | 41
CCCC(=O)OCC(=O)Nc1ccc(Cl)cc1[N+](=O)[O-] | - | - | - | - | - | 78
SMILES | PrPC surface inh | PrP UTR inh | PfHsp40 rescue | RecA intein inh | BJeLR lethal | PriA SSB inh
COc1ccc(CCNC(=O)CSc2ccc(-c3ccccn3)nn2)cc1OC | - | - | - | - | - | 94
CN(C)CCN(C(=O)c1ccccc1[N+](=O)[O-])c1nc2ccc(Br)cc2s1 | - | - | - | - | - | 47.0
O=C(CSc1nnc(Cc2cccs2)n1-c1ccccc1)Nc1ccc2c(c1)OCCO2 | 0 | 0 | 0 | 0 | 0 | 0
Cc1ccc2sc(N(CCN(C)C)C(=O)c3ccc4c(c3)OCCO4)nc2c1C | - | - | - | - | - | 40.0
C#CCNS(=O)(=O)c1ccc(F)cc1Br | 0 | 0 | 0 | - | - | 0
CC(=O)NCc1ccc(S(=O)(=O)NN=Cc2ccc(Br)cc2)cc1 | - | - | - | - | - | 0
